Source: PubChem BioAssay (NCATS)
Records with an inconclusive call do not appear. Entries that show only a call come without a potency. A structure can be active in one record and inactive in another. The source made the active and inactive calls. Unless noted, the call rests on the fitted dose curve; in most records, active means well fitted curve in the direction sought with a large enough effect; inconclusive means small, poorly fitted or top-dose-only effect, or another doubt; inactive means no such curve, though single readings can be large; an effect the other way counts as inactive or inconclusive.

How the values were obtained:
[1] = qHTS for Inhibitors of Plasmodium falciparum (DD2) proliferation (AID 504314);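 further: parasite DNA measured by SYBR Green fluorescence after red cell lysis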
How it was run: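 Quantitative HTS growth inhibition: SYBR Green I binding to parasite DNA after 72 h drug exposure of infected erythrocytes (0.3% parasitemia, 2.5% hematocrit). Signals normalized per plate to inhibitor and vehicle wells.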

[2] = qHTS for Inhibitors of Plasmodium falciparum (GB4) proliferation (AID 504315); further: nearly all actives have a fitted effect of over 50% in size; further: potency means the concentration at half of the fitted maximal effect
How it was run: (§1)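 Erythrocytes infected with P. falciparum line (0.3% parasitemia, 2.5% hematocrit final) incubated with compounds 72 h at 37 °C, 5% CO2; SYBR Green lysis buffer added, fluorescence read next day. Normalized to 0.29 uM artemisinin and DMSO.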

[3] = qHTS for Inhibitors of Plasmodium falciparum (7G8) proliferation (AID 504316); further: series mostly up to about 6.7 µM; nearly all actives have a fitted effect of over 65% in size
How it was run: as §1

[4] = qHTS for Inhibitors of Plasmodium falciparum (HB3) proliferation (AID 504318); further: nearly all actives have a fitted effect of over 60% in size; further: potency means the concentration at half of the fitted maximal effect
How it was run: as §1

[5] = qHTS for Inhibitors of Plasmodium falciparum (CP250) proliferation (AID 504320)
How it was run: as §1

[6] = molecular target: Atrial natriuretic peptide receptor 1 (Homo sapiens) (UniProt P16066); assay: Natriuretic polypeptide receptor (hNpr1) antagonism - Pilot CMLD screen (AID 1347052; calls by dose curve;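 further: HEK293 cells with hNpr1 stimulated by hNppA peptide at 0.1 nM; cGMP level read as GloSensor luciferase luminescence after agonist stimulation; series mostly up to about 9.2 µM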)
Chain of Atrial natriuretic peptide receptor 1 (Homo sapiens) (P16066 whole entry, looked up): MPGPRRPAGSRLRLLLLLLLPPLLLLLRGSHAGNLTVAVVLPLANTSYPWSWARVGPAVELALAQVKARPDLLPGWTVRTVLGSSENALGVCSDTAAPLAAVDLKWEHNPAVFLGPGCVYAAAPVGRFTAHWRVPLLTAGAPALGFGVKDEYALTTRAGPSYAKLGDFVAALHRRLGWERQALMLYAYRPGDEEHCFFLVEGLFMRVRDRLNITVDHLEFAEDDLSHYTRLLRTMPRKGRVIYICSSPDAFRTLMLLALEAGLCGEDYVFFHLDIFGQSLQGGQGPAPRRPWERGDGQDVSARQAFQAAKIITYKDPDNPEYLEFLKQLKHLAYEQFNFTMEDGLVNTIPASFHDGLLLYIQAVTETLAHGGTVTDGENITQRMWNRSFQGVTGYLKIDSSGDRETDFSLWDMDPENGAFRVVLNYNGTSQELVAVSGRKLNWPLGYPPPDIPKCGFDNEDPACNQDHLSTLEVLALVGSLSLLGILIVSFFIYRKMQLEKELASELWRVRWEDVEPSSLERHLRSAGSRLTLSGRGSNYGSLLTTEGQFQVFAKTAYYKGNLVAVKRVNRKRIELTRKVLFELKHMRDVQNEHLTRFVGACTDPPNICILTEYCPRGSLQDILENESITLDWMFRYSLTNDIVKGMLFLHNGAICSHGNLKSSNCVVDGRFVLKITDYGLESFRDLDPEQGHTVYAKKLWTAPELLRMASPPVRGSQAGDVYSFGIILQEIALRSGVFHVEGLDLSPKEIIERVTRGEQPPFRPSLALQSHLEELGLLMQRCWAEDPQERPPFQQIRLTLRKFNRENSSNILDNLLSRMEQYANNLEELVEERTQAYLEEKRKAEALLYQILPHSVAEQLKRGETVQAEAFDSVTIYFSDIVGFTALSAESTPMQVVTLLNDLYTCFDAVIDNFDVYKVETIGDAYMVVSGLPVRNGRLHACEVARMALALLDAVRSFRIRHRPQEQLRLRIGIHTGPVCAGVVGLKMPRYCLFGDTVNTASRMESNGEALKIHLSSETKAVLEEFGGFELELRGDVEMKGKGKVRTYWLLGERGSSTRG

SMILES	Potency [1]	Potency [2]	Potency [3]	Potency [4]	Potency [5]	Potency [6]	activity, negative = inhibition [1]
COC(=O)N[C@@H](c1ccccc1)[C@]1(C(C)=O)CCCC1=O	inactive	inactive	inactive	inactive	inactive	inactive	
CCN1C(=O)N[C@@H](c2cccc(C(F)(F)F)c2)[C@H](C(C)=O)[C@H]1C	inactive	inactive	inactive	inactive	inactive	inactive	
COC(=O)CCCC1=CC2=CC(=O)C(C)(OC(=O)c3cccs3)C(=O)C2=CN1C1CC1 (stereo unspecified)	inactive	inactive	inactive	inactive	inactive	inactive	
O=C1[C@H]2[C@@H]3[C@@H](O)[C@H](O)CC(=NOCc4ccccc4)[C@@H]3CC[C@H]2C(=O)N1c1ccc(F)cc1F	inactive	inactive	inactive	inactive	inactive	inactive	
C=CC[C@@]1(C(=O)OC)C=C[C@@H](C)[C@H](c2ccccc2Br)N1C(=O)C(F)(F)F	inactive	inactive	inactive	inactive	inactive	inactive	
CC=COC(=O)N[C@@H](c1cccc(C)c1)[C@]1(C(=O)OCC)CCCC1=O	inactive	inactive	inactive	inactive	inactive	inactive	
COC(=O)CCCC1=CC2=C(c3ccccc3)C(=O)C(C)(OC(=O)C3CCCC3)C(=O)C2=CN1c1ccccc1 (stereo unspecified)	inactive	inactive	inactive	inactive	inactive	inactive	
COC(=O)C1=C(C)[C@H](O)[C@@H](C)[C@](C)(c2cc(OC)c(C)c(OC)c2COc2ccccc2)O1	inactive	2.13 µM (active) and inactive	inactive	1.9 µM (active) and inactive	inactive	inactive	
COC(=O)C1=C(C(=O)OC)[C@@H]2N(C)c3ccccc3[C@@]23C[C@@H](C(=O)OC)N(C(=O)c2ccco2)C3=N1	inactive	inactive	inactive	inactive	inactive	inactive	
CCCCC1=CC2=C(c3ccco3)C(=O)C(C)(OC(=O)c3ccc(OC)cc3)C(=O)C2=CN1CCCOC(C)C (stereo unspecified)	inactive	inactive	inactive	inactive	inactive	inactive	
C=C(C)CCN1C(=O)NC(c2ccccc2)C(C(C)=O)=C1C (stereo unspecified)	inactive	inactive	inactive	inactive	inactive	inactive	
O=C(NC(CC1=CCCCC1)c1ccccc1)C(F)(F)F (stereo unspecified)	inactive	inactive	inactive	inactive	inactive	inactive	
COC(=O)C1=C(C(=O)OC)[C@@H]2Nc3ccccc3[C@@]23C[C@@H](C(=O)OC)N(C(=O)COCc2ccccc2)C3=N1	inactive	inactive	inactive	inactive	inactive	inactive	
COC(=O)C1=C(C(=O)OC)[C@@H]2Nc3ccccc3[C@@]23C[C@@H](C(=O)OC)N(C(=O)NC(C)(C)C)C3=N1	inactive	inactive	inactive	inactive	inactive	inactive	
C[C@@H]1C=CCCO[C@]12C(=O)N(Cc1ccc(Br)cc1)c1cccc(Br)c12	inactive	inactive	inactive	inactive	inactive	inactive	
CC1=CC[C@@H](C)O[C@@]2(C1)C(=O)N(Cc1ccc(Br)cc1)c1ccccc12	inactive	inactive	inactive	inactive	inactive	inactive	
O=C1CCCC1C(O)c1ccc2ccccc2c1 (stereo unspecified)	inactive	inactive	inactive	inactive	inactive	inactive	
CC(=O)OC[C@H]1O[C@H](CC=NO[C@H](C)c2cn([C@@H]3COC[C@@H]3O)nn2)C=C[C@@H]1OC(C)=O	inactive	inactive	inactive	inactive	inactive	inactive	
COc1cccc(CO[C@H]2C=C[C@@H](c3ccccc3)O[C@H]2CO)c1	inactive	inactive	inactive	inactive	inactive	inactive	
O=C(NN=C1C[C@@H](O)[C@H](O)[C@H]2[C@@H]3C(=O)N(C[C@@H]4CCCO4)C(=O)[C@@H]3CC[C@H]12)OCc1ccccc1	inactive	inactive	inactive	inactive	inactive	inactive	
COc1ccc2ccccc2c1-c1c(OC)ccc2ccccc12	inactive	inactive	inactive	inactive	inactive	inactive	
COCCN1C(=O)NC(c2cccc(C(F)(F)F)c2)C(C(=O)OC)=C1C (stereo unspecified)	inactive	inactive	inactive	inactive	inactive	inactive	
CC(C)CON=C1C[C@@H](O)[C@@H](O)[C@@H]2[C@H]3C(=O)N(Cc4ccccc4)C(=O)[C@@H]3CC[C@@H]12	inactive	inactive	inactive	inactive	inactive	inactive	
COC1=C[C@H](C(=O)NCc2ccccc2)[C@H](C)[C@@H](c2ccccc2)CC1=O	inactive	inactive	inactive	inactive	inactive	inactive	
C=CCOC(=O)C(C(C)=O)[C@@H](NC(=O)OC)c1cccc(F)c1 (stereo partly specified)	inactive	inactive	inactive	inactive	inactive	inactive	
COCCN1C(=O)N(C)C(c2ccccc2)C(C(C)=O)=C1C (stereo unspecified)	inactive	inactive	inactive	inactive	inactive	inactive	

SMILES	Potency [1]	Potency [2]	Potency [3]	Potency [4]	Potency [5]	Potency [6]	activity, negative = inhibition [1]
O=C1CCCC=C1C(CCc1ccccc1)OC(=O)c1ccc(Br)cc1 (stereo unspecified)	inactive	inactive	inactive	inactive	inactive	inactive	
COC(=O)C12C[C@H](C)C3C(C)C(c4ccccc4C31)N2C(=O)C(F)(F)F (stereo partly specified)	inactive	inactive	inactive	inactive	inactive	inactive	
COC(=O)CCCC1=CC2=CC(=O)C(C)(OC(=O)c3cccs3)C(=O)C2=CN1C1CCCCC1 (stereo unspecified)	inactive	inactive	inactive	inactive	inactive	inactive	
CC(C)=CCn1cnc2c1C(NOCc1ccccc1)=NCN2	inactive	inactive	inactive	inactive	inactive	inactive	
COC(=O)N[C@@H](c1ccc(Br)cc1)C(C(=O)OC)C(=O)OC	inactive	inactive	inactive	inactive	inactive	inactive	
COC(=O)CC=C[C@@H](C)[C@@H](Cc1ccccc1Br)OC	inactive	inactive	inactive	inactive	inactive	inactive	
CCCCCCCc1cc2ccccc2c2c(C(C)=O)c(-c3ccccc3)c(C(=O)OC)n12	inactive	inactive	inactive	inactive	inactive	inactive	
COC(=O)CCCC1=CC2=C(c3ccccc3)C(=O)C(C)(OC(=O)C3CCCC3)C(=O)C2=CN1CCCCO (stereo unspecified)	inactive	inactive	inactive	inactive	inactive	inactive	
COC(=O)C1=C(C)N(Cc2ccccc2)C(=NCc2ccc(OC)cc2)NC1c1ccccc1 (stereo unspecified)	inactive	inactive	inactive	inactive	inactive	inactive	
CCOC(=O)CCN1C(=O)[C@@H]2[C@H]3[C@H](O)[C@H](O)CC(=NNC(=O)OCc4ccccc4)[C@H]3CC[C@H]2C1=O	inactive	inactive	inactive	inactive	inactive	inactive	
COC(=O)NCC=Cc1nc(CCCO)co1	inactive	inactive	inactive	inactive	inactive	inactive	
CCOC(=O)CN1C(=O)[C@@]2(C[C@@H](C)C[C@@H](C)O2)c2ccccc21	inactive	inactive	inactive	inactive	inactive	inactive	
C=CCCCN1C=C(C(C)=O)C(c2ccccc2)NC1=O (stereo unspecified)	inactive	inactive	inactive	inactive	inactive	inactive	
COC(=O)C1=C(C(=O)OC)[C@@H]2Nc3ccccc3[C@@]23C[C@@H](C(=O)OC)N(C(=O)Nc2ccc(C(F)(F)F)cc2)C3=N1	inactive	inactive	inactive	inactive	inactive	inactive	
CCN1C(=NCc2ccccc2)N[C@@H](c2ccccc2)[C@H](C(=O)OC)[C@H]1C	inactive	inactive	inactive	inactive	inactive	inactive	
C=CCOC(=O)C(C(C)=O)[C@@H](NC(=O)OC)c1cccs1 (stereo partly specified)	inactive	inactive	inactive	inactive	inactive	inactive	
O=C1[C@H]2[C@@H]3[C@@H](O)[C@H](O)CC(=NOCc4ccccc4)[C@H]3CC[C@H]2C(=O)N1C[C@@H]1CCCO1	inactive	inactive	inactive	inactive	inactive	inactive	
C[C@H]1Cc2c(COc3ccccc3)nc3c(c2CO1)CN(C(=O)C1CCCCC1)CC3		inactive	inactive	inactive	inactive	inactive	-0.952% [at 1.12 µM] (inactive)
C#CCCCON=C1C[C@@H](O)[C@H](O)[C@H]2[C@@H]3C(=O)N(C[C@@H]4CCCO4)C(=O)[C@@H]3CC[C@@H]12	inactive	inactive	inactive	inactive	inactive	inactive	
C=CCN1C(=O)[C@@]2(CC(C)=CC[C@@H](C)O2)c2ccccc21	inactive	inactive	inactive	inactive	inactive	inactive	
CC(C)OC(=O)CC(NC(=O)OC(C)(C)C)c1ccccc1 (stereo unspecified)	inactive	inactive	inactive	inactive	inactive	inactive	
CC(C)CON=C1C[C@@H](O)[C@@H](O)[C@@H]2[C@H]3C(=O)N(C[C@@H]4CCCO4)C(=O)[C@@H]3CC[C@@H]12	inactive	inactive	inactive	inactive	inactive	inactive	
COCCN1C=C2C(=O)C(C)(OC(=O)C3CCCC3)C(=O)C(c3ccccc3)=C2C=C1CCCC(=O)OC (stereo unspecified)	inactive	inactive	inactive	inactive	inactive	inactive	
CCCCc1nc2c(c3c1C[C@H](C)OC3)CN(C(=O)C1CCCCC1)CC2		inactive	inactive	inactive	inactive	inactive	-0.437% [at 1.12 µM] (inactive)
CCN(CC)CCCN=C1NC(c2ccccc2)C(C(=O)OC)=C(C)N1CC (stereo unspecified)	inactive	inactive	inactive	inactive	inactive	inactive	
